The record followed here is publication PMC5540273 (PLoS ONE, 2017).

One assay deals with T1, ERK1.
T1 construct: gene MAPK3
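Further: kd values determined as follow-up on hits from a single-replicate KINOMEscan panel screen.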

The compound `Nc1nc(-c2ccc3c(N)n[nH]c3c2)cc(N2CCC[C@@H](C(=O)Nc3ccccc3)C2)n1.O=C(O)C(F)(F)F.O=C(O)C(F)(F)F` [GSK2288359] yielded a Kd in the assay on ERK1 of 5.3 µM. For `O=C(Nc1n[nH]c2nc(-c3ccco3)c(Br)cc12)c1ccc(CN2CCCC2)cc1.O=C(O)[C@H](O)[C@@H](O)C(=O)O` [SB-742352], the Kd in the assay with EPHA4 is over 10 µM; in the assay on EPHA6, over 10 µM; with EPHB6, 0.16 µM.

As to `FC(F)(F)c1ccc(-c2nn3ncccc3c2-c2ccnc(Nc3cccc(C(F)(F)F)c3)n2)cc1` [GW828205], in the assay with EPHA4, the equilibrium dissociation constant (Kd) is over 10 µM. In the assay on EPHA1, `Clc1cccc(-c2nc(Nc3ccncc3)c3ccccc3n2)c1` [GW873004] came in with a Kd of over 10 µM. `CCc1nc(-c2cccc(C)c2)c(-c2ccnc(NC(=O)c3ccccc3)c2)s1`: binding with EPHB6 was characterised by a dissociation constant (Kd) of 7.6 µM. `Cl.Cn1ccc(-c2cccc(Nc3ccnc4cc(-c5nccs5)ccc34)c2)n1` [GW525701]: the Kd in the assay with EPHA3 is over 10 µM; with EPHB6 it was 0.082 µM.

Take `FC(F)(F)c1ccc(-c2cc(-c3c[nH]nc3-c3ccccn3)ccn2)cc1` [GW599550]: the Kd in the assay with EIF2AK1 was over 10 µM. On to `Fc1cccc(COc2ccc(Nc3ncnc4sc(-c5ccc[nH]5)cc34)cc2Cl)c1` [GW707818], for which the results for the Kd with EGFR, in the assay on ERBB2 and in the assay on ERBB4 were 0.0026 µM, 0.1 µM and 0.56 µM, respectively.

With `Cc1ccc(O)cc1Nc1cc(C(F)(F)F)nc2ccc(-c3ccncc3)cc12` [GW630823], the Kd in the assay with EPHA7 was over 10 µM.

What is called Kd is the concentration at which binding is half-saturated.
